target: Shiga toxin 2 (Escherichia coli O157:H7) (UniProt P09385+P09386); assay: E. coli 0.157:H7 Shiga Toxin SOP - stx2 screening assay; format: functional; design: scale not given: direction of the effect not stated beside the values; details: 30 µM

Going from c1cnnc(N2CCCC2CNc2ncnc3c2CCC3)c1 (stereo not given) to Cc1nc(C)n(CC2CCCN(CC(=O)Nc3nncs3)C2)n1 (stereo not given), the Percent Effect rises from 2.94% to 25.6%.

Going from CC(C)C(=O)N1CCN(C(=O)c2cc(C(C)C)on2)[C@H]2CS(=O)(=O)C[C@H]21 to CCc1noc(C)c1C(=O)N1CCCC1Cn1nc(C)cc1C (stereo not given), the Percent Effect rises from -14.2% to 27.6%.

Compared with Cc1nn(C)c(Cl)c1CNCc1cccnc1N1CCN(C)CC1, CCCn1[nH]cc/c1=N\C(=O)CN1CCCC1c1c(C)nn(C)c1C (stereo not given) is lower in Percent Effect: -1.67% for the first, -11% for the second.

Going from Cc1cccc(OCCC(=O)N(C)CCC#N)c1C to COCCN1CCN(Cc2cccc(OCC(N)=O)c2)CC1C (stereo not given), the Percent Effect falls from 8.57% to -6.57%.

Going from CC(NC(=O)NCC1(c2ccccc2)CCC1)c1nncn1C (stereo not given) to O=C1CC2(CCN(c3nncs3)C2)CN1c1ccccc1 (stereo not given), the Percent Effect falls from 14.9% to -24.1%.

Going from CC(C)c1n[nH]c(C(=O)Nc2cc[nH]n2)c1Br to CCSc1ccc(C(=O)Nc2c(C)nn(C(C)C)c2C)cn1, the Percent Effect falls from 13.3% to -37.7%.

Going from CCc1nnc(CN(C)c2nc(C(C)C)nc3c2cnn3C)o1 to Cc1nc(N2CCCCC2)ncc1-c1cc(O)[nH]n1, the Percent Effect rises from -7.55% to -1.17%.

Compared with CCS(=O)(=O)NCCNC(=O)c1cc(Cl)c2c(c1)OCCCO2, O=C(c1ccnnc1)N1C[C@@H](OCC2CCOCC2)[C@H]2OCCC[C@H]21 is lower in Percent Effect: -2.3% for the first, -14.6% for the second.

Compared with O=C(CSc1ncccn1)N1C[C@H]2CC[C@@H]1CN(Cc1ccncc1)C2, CC(O)CN1CCC(CNCc2cccc(OC(C)C)c2)CC1 (stereo not given) is higher in Percent Effect: -26.2% for the first, -10.6% for the second.

Compared with O=C(c1cscn1)N1C[C@@H]2C[C@@H](c3nnc(C4CC4)o3)O[C@@H]2C1, N#Cc1ccc(C(=O)N2CCC3(CC2)C(=O)Nc2ccccc23)cn1 is higher in Percent Effect: -37.8% for the first, 1.52% for the second.
